Experimental findings from PubChem BioAssay AID727 (The Scripps Research Institute Molecular Screening Center, 2007) are described below.

As usually defined, the inhibition is the drop in the measured response relative to a control, in per cent.

Structures are written as SMILES. The whole screen tested about 97,000 compounds, of which about 810 (0.84%) were called active. For the sample, actives were picked, then their nearest neighbours and some compounds at random. A number with no mark means an inactive call. Cut-off read from the data, not from the text of the source: active = inhibition above about 19%; inactive = the rest.

For this test, the target named is Focal adhesion kinase 1 (Homo sapiens) (UniProt Q05397). As to the kind of experiment: human PTK2 enzyme activity blockers – biochemical, primary screen (AID 727).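 Note: 0% = DMSO and 100% = reference compound high control.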 Conditions: biochemical FAK kinase activity assay; hits give high values;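 tested at 7 µM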.
Chain of Focal adhesion kinase 1 (Homo sapiens) (Q05397 whole entry, looked up): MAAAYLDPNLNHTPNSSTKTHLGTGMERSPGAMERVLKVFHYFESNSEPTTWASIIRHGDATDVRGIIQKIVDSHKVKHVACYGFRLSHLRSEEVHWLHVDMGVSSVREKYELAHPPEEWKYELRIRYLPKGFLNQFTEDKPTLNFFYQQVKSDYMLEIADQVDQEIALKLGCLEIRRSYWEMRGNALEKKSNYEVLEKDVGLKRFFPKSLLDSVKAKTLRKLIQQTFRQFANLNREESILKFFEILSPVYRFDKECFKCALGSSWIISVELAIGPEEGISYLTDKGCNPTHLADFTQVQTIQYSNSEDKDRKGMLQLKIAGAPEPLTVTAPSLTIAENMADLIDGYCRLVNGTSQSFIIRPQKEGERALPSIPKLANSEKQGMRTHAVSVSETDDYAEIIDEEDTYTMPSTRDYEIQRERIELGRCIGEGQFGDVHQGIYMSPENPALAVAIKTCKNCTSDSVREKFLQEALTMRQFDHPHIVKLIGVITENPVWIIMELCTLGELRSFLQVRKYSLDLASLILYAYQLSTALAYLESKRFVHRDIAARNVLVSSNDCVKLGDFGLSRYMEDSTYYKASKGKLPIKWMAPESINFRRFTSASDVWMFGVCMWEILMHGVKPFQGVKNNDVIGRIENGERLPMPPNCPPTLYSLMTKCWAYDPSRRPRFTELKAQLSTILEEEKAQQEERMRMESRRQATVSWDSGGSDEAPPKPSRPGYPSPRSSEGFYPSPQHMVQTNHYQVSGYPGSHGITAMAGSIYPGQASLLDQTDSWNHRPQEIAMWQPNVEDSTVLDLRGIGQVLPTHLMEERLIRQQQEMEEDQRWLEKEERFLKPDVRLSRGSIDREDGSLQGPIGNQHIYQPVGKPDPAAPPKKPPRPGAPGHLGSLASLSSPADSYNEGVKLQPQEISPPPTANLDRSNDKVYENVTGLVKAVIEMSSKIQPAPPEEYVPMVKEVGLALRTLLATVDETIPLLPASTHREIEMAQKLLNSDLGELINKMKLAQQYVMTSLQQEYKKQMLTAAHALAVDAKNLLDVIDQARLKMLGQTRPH
For `CC1Cc2ccccc2N1C(=O)c1cc2sccc2n1Cc1ccccc1` (stereo not drawn), the inhibition was -0.85%.

Take `CCN1CCN(c2ccc([N+](=O)[O-])cc2C(=O)c2ccc(Cl)cc2)CC1`: the inhibition is -2.69%.

`O=C(CSc1nnnn1-c1ccccc1)NCc1ccco1`: the inhibition was 5.37%.

Take `COC(=O)c1ccc(NC(=O)C23CC4CC(C2)CC(n2cnc(Cl)n2)(C4)C3)cc1`: the inhibition was 2.71%.

As to `C#CCN(N(C)c1ncc(C(F)(F)F)cc1Cl)S(=O)(=O)c1ccc2ccccc2c1`, the inhibition is -0.5%.

As for `CC(=O)NS(=O)(=O)c1ccc(NC(=O)/C=C/c2ccccc2Cl)cc1`, the inhibition was -4.73%.

Regarding `COC(=O)c1c(NC(=O)CSc2nncs2)sc2c1CCCCC2`, the inhibition is 19.5% (active).

Consider `CCN(c1ccccc1)S(=O)(=O)c1ccc(NC(=O)C(C)(C)C)cc1`, for which the inhibition was -0.76%.

Turning to `Cc1cc(NC(=O)c2cnn3cccnc23)n(-c2ccccc2)n1`, the inhibition is 20.4% (active).

On to `Cc1cccc(NC(=O)C(C)N2C(=O)C3C4CC(C(Br)C4Br)C3C2=O)c1` (stereo not drawn), for which the inhibition is 3.39%.

As for `CCNC(=O)c1sccc1-n1cccc1`, the inhibition was -1.65%.

Regarding `Nn1c(Cc2cccc3ccccc23)nnc1SCC(=O)N1CC(=O)Nc2ccccc21`, the inhibition is -1.43%.

Turning to `CCN1CCN(C(=O)C2(NC(=O)Nc3cccc(F)c3)CCCCC2)CC1`, the inhibition is -0.58%.

On to `C=CCn1c(SCc2c(C(=O)OC)sc(N)c2C(=O)OC)nnc1-c1ccc(Cl)cc1`, for which the inhibition is 1.31%.

As for `Cc1cccc(N(C(=O)Cc2cccs2)C(C(=O)NC2CCCC2)c2ccsc2)c1` (stereo not drawn), the inhibition is 2.56%.

Consider `CCOc1ccc(N=Cc2c(O)n(-c3cccc(C)n3)c(=O)c3ccccc23)cc1`, for which the inhibition was -4.03%.

Turning to `Cc1cc(C)n(-c2nc(SCC(=O)N3CCCC3)c3c4c(sc3n2)CCCC4)n1`, the inhibition was 1.79%.

For the compound `CCc1ccc(CNC(=O)C2CC(=O)N(CCc3ccc(C)cc3)C2)cc1` (stereo not drawn), the inhibition was -1.09%.

As to `CCOC(=O)c1c(NC(=O)CSc2nnc(C)c(=O)[nH]2)sc2c1CCC2`, the inhibition is -5.37%.

For the compound `CN(CCO)Cc1csc2ccc(Br)cc12`, the inhibition is -0.2%.

In the case of `O=C(CSc1nc2cccnc2n1Cc1ccccc1)N1CCc2ccccc21`, the inhibition was 1.41%.

Regarding `Cn1c(CCN2CCCCCC2)nc2cc(NC(=O)Nc3ccccc3)ccc21`, the inhibition was 22.2% (active).

On to `Cc1ccc(/C=N\n2c(-c3ccccc3)n[nH]c2=S)s1`, for which the inhibition was 0.69%.

`CC1(C)C2CCC13CS(=O)(=O)NC3C2` (stereo not drawn): the inhibition was -2.12%.

Take `Clc1ccccc1-c1cc(COc2ccc3ccccc3c2)no1`: the inhibition was 5.83%.

As to `Cc1nonc1NC(=O)c1ccccc1Br`, the inhibition is -1.88%.

Turning to `O=C1C2N=NN(CC(=O)N3N=C(c4cccc5ccccc45)CC3c3ccccc3)C2C(=O)N1c1ccccc1` (stereo not drawn), the inhibition is 1.07%.

Consider `Cc1cc(NC(=O)Nc2ccccc2)n(-c2ccccc2)n1`, for which the inhibition is -1.43%.

Take `C=C(C)CNC(=S)/N=c1\scc(C)n1CC`: the inhibition is -6.21%.

On to `FC(F)(F)c1nnc2sc(-c3ccco3)nn12`, for which the inhibition was -8.22%.

In the case of `CC(=NCc1ccco1)C1=C(O)c2ccccc2C1=O`, the inhibition is 27.9% (active).

As for `CC(CNc1ccc([N+](=O)[O-])cc1)NC(=O)c1ccccc1Br` (stereo not drawn), the inhibition was 1.61%.

On to `COc1nc(-c2ccc(Cl)cc2)ccc1-c1noc(-c2cccs2)n1`, for which the inhibition was -0.49%.

As for `COc1cccc(C(=O)NNC(=O)c2ccccc2Br)c1`, the inhibition was -3.7%.

Turning to `CCOC(=O)c1c(N)sc(C(C)=O)c1C`, the inhibition is -0.36%.

Take `COc1cc(C(=O)Nc2nccs2)cc(OC)c1OC`: the inhibition is -2.65%.

Take `CCOC(=O)c1cc(C#N)c(N2CCCCC2)nc1-c1ccccc1`: the inhibition is 4.29%.

For the compound `COc1ccc(OC)c(N=Cc2c(O)[nH]c3ccccc23)c1`, the inhibition was 13.7%.

On to `O=C(Nc1ccc(Cl)cc1)OCc1cc(-c2ccccc2)on1`, for which the inhibition was -6.39%.

In the case of `CCn1c(SC)nc(O)c(C(c2ccc(OC)c(O)c2)c2c(O)nc(SC)n(CC)c2=O)c1=O`, the inhibition was -2.86%.

For the compound `CCOC(=O)CC(=O)CSc1nc(-c2ccccc2)cc(-c2ccc(Cl)cc2)c1C#N`, the inhibition is -8.83%.

Take `O=C(Nc1ccc(-n2ccnc2P(=O)(O)c2ccccc2)cc1)c1ccccc1Br`: the inhibition was 22.8% (active).

With `CCCSc1nsc(N)n1`, the inhibition is -4.41%.

As for `COCCn1c(C)cc(C(=O)CSc2ncnc3sc4c(c23)CCC4)c1C`, the inhibition was 83.3% (active).

Take `CCn1c(CNC(=O)c2ccccc2)nnc1SCC(=O)N1CCN(c2ccccc2)CC1`: the inhibition is 1.01%.

`CCN(CC)c1nc(-c2ccccc2)cc(C(F)(F)F)c1C#N`: the inhibition is 4.59%.

In the case of `CCc1ccc2nc3sc(C(=O)Nc4nnc(CC)s4)c(N)c3cc2c1`, the inhibition is 33.3% (active).

In the case of `Nc1nc(SCc2ccccc2Cl)n[nH]1`, the inhibition is 1.47%.

Regarding `Cn1c(SCC(=O)N2CCCc3ccccc32)nc2ccccc2c1=O`, the inhibition was 37.7% (active).

`FC(F)(F)c1cccc(NC(=S)Nc2cccc(Cl)c2)c1`: the inhibition is -0.91%.

For `COC(=O)c1ccc(OCC(=O)NC(C)(C)C)cc1`, the inhibition was -0.09%.

Take `CCOC(=O)c1sc2nc(SC)nc(-c3ccccc3)c2c1N`: the inhibition is 2.16%.

`CNC(=O)CSc1nnnn1-c1ccc(C)cc1C`: the inhibition is 2.36%.

Turning to `Cc1cc2cc3c(N)[nH]nc3nc2cc1C`, the inhibition was 38.5% (active).

For `C=CCNc1nc(N)c(C(=C(C#N)C#N)c2ccccc2)s1`, the inhibition was 9.82%.

As for `Cc1ccc(NC(=S)NC(=O)c2ccc(-c3ccccc3)cc2)c(C)c1`, the inhibition was 1.93%.

`CCc1ccccc1NC(=O)CSc1nnc([C@@H](NC(=O)OC(C)(C)C)C(C)C)o1`: the inhibition is -2.32%.

As to `Cn1c(SCC(=O)C(C)(C)C)nnc1-c1ccccn1`, the inhibition was -1.08%.

Regarding `COc1ccc(C2CC(=O)Nc3sc(=N)c4c(N)c(C#N)c(N)nc4c32)cc1OC` (stereo not drawn), the inhibition is -1.85%.

For `Cc1cccc(N2CCN(C(=O)c3cnn4c(C(F)F)cc(-c5ccccc5)nc34)CC2)c1C`, the inhibition was 2.11%.

Consider `N#CC1=C(N)N(c2ccccc2)C2=C(C(=O)CCC2)C1c1ccccc1` (stereo not drawn), for which the inhibition was 0.57%.

In the case of `Cc1nn(C)cc1CNC(=O)Nc1ccc(Cl)cc1`, the inhibition was 0.55%.

`CC(=NCc1ccco1)c1c(C(F)(F)F)[nH]n(-c2nc3ccccc3s2)c1=O`: the inhibition is 5.23%.

On to `O=c1c2c(nc3nc[nH]n13)CCC2`, for which the inhibition is -0.92%.

As for `O=C(c1ccc2c(c1)C(=O)N(c1ccc(Cl)cc1)C2=O)N1CCN(c2ccccn2)CC1`, the inhibition is 22.9% (active).

As for `Cc1ccc(SCC(=O)NC(=O)NCc2ccco2)c(C)c1`, the inhibition was 6.63%.

Take `COC(=O)c1c(NC(=O)c2cccs2)sc2c1CCCC2`: the inhibition is -3.96%.

As to `O=C(Nc1ccc(Cl)cn1)c1cnn2cccnc12`, the inhibition is 5.62%.

Regarding `O=C(Nc1ccc(F)c(Cl)c1)C1CCN(S(=O)(=O)c2cccnc2)CC1`, the inhibition was 5.16%.

With `c1ccc(CSc2nnc(-c3ccco3)n2Cc2ccccc2)cc1`, the inhibition is -5.27%.

For `O=C(NC1CCN(C(=S)NCc2ccco2)CC1)c1ccc(F)cc1`, the inhibition is 2.16%.

With `CCN(c1ccccc1)S(=O)(=O)c1ccc(C(=O)Nc2nccs2)cc1`, the inhibition is 1.43%.

Turning to `O=C(Nc1ccccc1)c1cccnc1Nc1ccccc1`, the inhibition is 1.76%.

Take `COc1ccc(CC(NC(C)=O)C(=O)N2CCN(C(=O)Nc3cccc(Cl)c3)CC2)cc1OC` (stereo not drawn): the inhibition is -1.84%.

In the case of `CCN1C(=O)/C(=C\N2CCOCC2)SC1=S`, the inhibition was -1.1%.

As for `COCCOC(=O)c1sc(=S)n(CCOC)c1N`, the inhibition is 0.4%.

For the compound `O=c1c2ccccc2c(-c2ccc(F)cc2)nn1-c1ccc(C(F)(F)F)cc1`, the inhibition was -9.67%.

For the compound `OC(C#CCN1CCOCC1)(c1ccccc1)C1CCCCC1` (stereo not drawn), the inhibition was 0.89%.

Take `S=c1[nH]nc(-c2ccco2)n1/N=C/c1ccc(Br)s1`: the inhibition is 15.6%.

Regarding `CCc1nnc(NC(=O)c2nc3nccc(C)n3n2)s1`, the inhibition was -3.17%.

For the compound `Cc1cccc(-n2nc3c(c2NC(=O)c2ccc(Br)o2)CSC3)c1C`, the inhibition was -10.1%.

`O=C(c1ccc(Cl)c(Cl)c1)N1CCCC1`: the inhibition is -2.15%.

Turning to `COc1ccc(N/N=C2/CCCCC2=O)cc1`, the inhibition is -0.48%.

For the compound `Cc1cc(C)nc(-n2nc(C)cc2NC(=O)c2ccc(Br)o2)n1`, the inhibition was 19.6% (active).

On to `Cc1nn(CC(=O)Nc2ccc3c(c2)nc(CN2CCCCC2)n3C)c(=O)c2ccccc12`, for which the inhibition is 3.98%.

For the compound `Cc1ccc(C(=O)N/C(=C/c2ccco2)C(=O)NCCc2c[nH]c3ccccc23)cc1C`, the inhibition was 4.25%.

Consider `O=[N+]([O-])c1cccc(-c2nnc3c4ccccc4c4ccccc4n23)c1`, for which the inhibition is 17.7%.

For `COc1ccc(C(=S)Nc2ccccc2)cc1`, the inhibition is -5.15%.

For the compound `CCCNC(=S)N1CCC(NC(=O)C23CC4CC(CC(C4)C2)C3)CC1`, the inhibition is 0%.

Take `CCc1nnc(NC(=O)c2cccs2)s1`: the inhibition was -4.62%.

On to `Cc1cccc(COc2ccccc2/C=N/Nc2ccc([N+](=O)[O-])cc2)c1`, for which the inhibition is 14.6%.

On to `NC(=O)c1ncc(C(F)(F)F)cc1Oc1ccc(F)cc1`, for which the inhibition is 1.7%.

Take `CC(C)CC(N=C1NC(C)(C)Cc2ccccc21)C(=O)O` (stereo not drawn): the inhibition is -1%.

Consider `Cc1nc2ccccc2c(-c2ccccc2)c1C(=O)c1ccccc1`, for which the inhibition was 0.7%.

With `Cc1ccc(CN(N=Nc2nonc2N)c2nonc2N)c(C)c1`, the inhibition was -1.18%.

In the case of `COc1cc(OC)c(NC(=O)c2ccc(Br)o2)cc1Cl`, the inhibition was 2.86%.

Turning to `Nc1ccccc1SCc1cc([N+](=O)[O-])cc2c1OCOC2`, the inhibition was 0.81%.

On to `Oc1ccccc1/C=N/n1c(-c2cccs2)n[nH]c1=S`, for which the inhibition is 29.4% (active).
